Compounds with a hit are over-represented: about 7.5% of the library has one in this group of screens.
NPC1 promoter act = qHTS Assay for NPC1 Promoter Activators; 320,000 tested, 2.4% active; Huh7 NPC1 promoter luciferase reporter, 24 h; Potency, µM (titrated, usually from 9.22 µM), for the others: at the highest dose activation, usual class: activators; also: % of control where 0% means no effect; nearly all actives have a fitted effect of over 60% in size
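Luminescence from an NPC1 promoter-driven luciferase reporter in stably transfected Huh7 cells was measured after 24 h compound treatment at 37 °C, followed by 10 min ambient incubation with luciferase detection reagent.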
SMN2 splice enh = qHTS Assay for Enhancers of SMN2 Splice Variant Expression | Potency, µM (titrated, usually from 46.1 µM), inactives show at the highest dose activity change, positive = activation, hits mostly activators | HEK293 SMN2-luciferase splicing reporter, luminescence, 30-36 h | AID 1458, 2008 | 210,000 tested, 2.8% active; also: % of control where 0% means no effect; nearly all actives have a fitted effect of over 55% in size
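HEK293 cells carry an SMN2 minigene-luciferase reporter in which exon 7 inclusion puts luciferase in frame. Cells were seeded at 2000 cells/well, attached for 10-12 hours, then exposed to compounds for 30-36 hours at 37C before ONE-Glo luminescence.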
ELG1 genotox = qHTS screen for small molecules that induce genotoxicity in human embryonic kidney (HEK293T) cells expressing luciferase-tagged ELG1; HEK293T ELG1-luciferase reporter, luminescence, 16 h; Potency, µM (highest dose often 46 µM), for inactives: top-dose activity change, positive = activation, most hits filed as activators; 330,000 tested, 1.3% active; AID 504466, 2011; also: % of control where 0% means no effect; nearly all actives have a fitted effect of over 60% in size
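Quantitative HTS format in 1536-well plates. HEK293T ELG1-luciferase reporter cells receive test compound and are incubated 16 hr at 37 °C, 5% CO2; ONE-Glo added, 30 min room temperature, then luminescence read.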
FLuc modulator = qHTS profiling assay for firefly luciferase inhibitor/activator using purifed enzyme and Km concentrations of substrates (counterscreen for miR-21 project); 360,000 tested, 6.9% active; purified FLuc, Km substrates, luminescence inhibition; Luciferin 4-monooxygenase (Photinus pyralis), P08659; Potency, µM (top dose mostly 57.5 µM), inactives show top-dose activity change, negative = inhibition, actives largely listed as inhibitors;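 also: plate controls were vehicle for no effect and reference inhibitor for full effect; nearly all actives have a fitted effect of over 55% in size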
Target sequence (P08659 whole entry, looked up): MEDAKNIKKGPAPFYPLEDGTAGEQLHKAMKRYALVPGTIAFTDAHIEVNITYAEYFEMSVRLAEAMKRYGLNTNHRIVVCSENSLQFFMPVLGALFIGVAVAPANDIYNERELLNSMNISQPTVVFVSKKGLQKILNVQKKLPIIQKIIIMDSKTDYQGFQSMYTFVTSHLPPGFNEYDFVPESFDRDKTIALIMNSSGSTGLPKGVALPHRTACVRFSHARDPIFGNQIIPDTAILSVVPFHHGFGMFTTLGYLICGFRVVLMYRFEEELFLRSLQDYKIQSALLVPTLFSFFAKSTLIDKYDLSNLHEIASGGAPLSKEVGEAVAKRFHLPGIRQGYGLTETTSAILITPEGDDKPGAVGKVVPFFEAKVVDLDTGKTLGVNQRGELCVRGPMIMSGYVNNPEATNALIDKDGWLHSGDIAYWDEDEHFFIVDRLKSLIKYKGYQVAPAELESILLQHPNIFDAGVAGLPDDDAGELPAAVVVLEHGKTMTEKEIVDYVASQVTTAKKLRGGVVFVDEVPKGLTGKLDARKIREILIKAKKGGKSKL
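Purified P. pyralis luciferase (10nM final) with 10uM D-luciferin and 10uM ATP (Km levels) in 50mM Tris acetate pH 7.5, 10mM Mg acetate, 0.01% Tween-20, 0.05% BSA; qHTS 6-point titration, ~60 µM downward; luminescence read.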
Rab9 prom act = qHTS Assay for Rab9 Promoter Activators; 320,000 tested, 2.8% active; AID 485297, 2010; Huh7 Rab9 promoter-luciferase reporter, luminescence, 24 h; Potency, µM (top dose mostly 9.22 µM), for the others: at the top dose activation, negative = inhibition, hits mostly activators; also: % of control where 0% means no effect; nearly all actives have a fitted effect of over 60% in size
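Quantitative HTS format; Huh7 Rab9-luciferase reporter cells (1500/well) receive compound 2 h post-plating, incubate 24 h at 37 °C, then get luciferase reagent for 10 min before luminescence reading.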
KinaseGlo FLuc = Counterscreen for Luciferase (Kinase-Glo TM) Inhibition; Luciferin 4-monooxygenase (Photuris pensylvanica), Q27757; AID 1379, 2008; Potency, µM (top dose mostly 38.3 µM), without a hit: at the highest dose activity change, negative = inhibition, actives largely listed as inhibitors; Kinase-Glo luciferase, ATP luminescence, 8 min; 200,000 tested, 0.28% active; also: % is scaled to controls: 0 for no effect and ±100 for the full control effect; nearly all actives have a fitted effect of over 60% in size
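Light output from Kinase-Glo luciferase with luciferin and 10 uM ATP in 50 mM imidazole pH 7.2, KCl, MgCl2, Tween 20, BSA; compound pin-delivered, 8-min ambient incubation, then luminescence read.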
* marks the source's active call; other numbers are inactive results; ? = inconclusive; / = no result given; ! = a repeat was not active; [ ] = another dose, or the depositor's remark. Calls follow the shape of the dose curve; as a rule, active = well fitted curve in the direction sought with a large enough effect; inconclusive = small, poorly fitted or top-dose-only effect, or another doubt; inactive = no such curve, though single readings can be large; an effect the other way counts as inactive or inconclusive. Potency is read from the fitted curve at half-maximal effect.

SMILES	NPC1 promoter act	SMN2 splice enh	ELG1 genotox	FLuc modulator	Rab9 prom act	KinaseGlo FLuc
COc1ccc(-c2cc(C(=O)Oc3ccc(Cl)cc3)c3ccccc3n2)cc1	/	3.2%	/	-16.4%	/	/
Cc1nc2sccc2c(=O)n1N	-1.1%	18.2%	2.3%	-1.2%	-3.1%	-0.4%
O=C(CSc1ncccc1C(=O)O)c1ccc2ccccc2c1	?	?	4.9%	9.53µM*	?	-1.2%
Cc1oc(-c2cccc(Cl)c2)nc1Cn1c(SCc2ccccc2F)nc2ccncc21	/	11.1%	/	?	/	/
COc1ccc2c(c1)CCC1[C@@H]2CCC2(C)[C@@H](NCCCCCCN3C(=O)C=CC3=O)CC[C@@H]12 (stereo not given in full)	/	/	/	/	/	-1.1%
O=C(NC(=S)Nc1ccc(NC(=O)c2ccccc2)cc1)c1ccc(F)cc1	20.0%	/	9.6%	1.0%	1.7%	/
CCn1c(SCC(N)=O)nnc1-c1cc2c(C)nn(-c3ccccc3)c2s1	5.8%	-6.6%	0.8%	15.1µM*	0.2%	-0.9%
Cc1ccc(/C=C/C(=O)Nc2cc(C)on2)cc1	2.51µM*	?	?	?	3.98µM*	-6.0%
O=S(=O)(NC1CCC(CNS(=O)(=O)c2c(F)cccc2F)CC1)c1ccc2c(c1)OCCO2 (stereo not given)	-4.3%	/	/	-0.4%	-0.5%	/
Cc1ccc(Cl)cc1NC(c1ccc(F)cc1)c1nnc(-c2ccccc2)o1 (stereo not given)	/	/	/	-15.3%	/	/
CCN1CCN(c2nnc(-n3cccc3C(=O)NCc3ccccc3OC)s2)CC1	/	/	/	-3.8%	/	/
C/C(CC(=O)Nc1ccccn1)=N\NC(=O)c1ccccc1O	0.6%	/	16.4µM*	16.9µM*	2.2%	/
Cc1c(SCCO)c(=O)[nH]c2cc3c(cc12)OCO3	-1.9%	5.7%	1.9%	3.4%	-3.0%	-1.5%
Cc1cccnc1NC(=O)CCC(=O)c1cccs1	-1.0%	/	0.1%	0.0%	-1.2%	/
Cc1nnc(SCC(=O)c2ccc(C(C)C)cc2)s1	28.6%	4.8%	9.8%	9.53µM*	?	-1.1%
O=C1CCCN1CC(O)CS(=O)(=O)Cc1ccccc1Cl (stereo not given)	0.3%	/	-3.1%	1.5%	-0.2%	/
O=C(CSc1nnc2scc(-c3ccccc3)n12)Nc1ccc2c(c1)OCCO2	0.9%	?	0.1%	2.4%	-2.0%	-2.0%
Cc1ccc(NC(=O)C2COc3ccccc3O2)cc1 (stereo not given)	2.82µM*	/	?	23.9µM*	3.55µM*	/
Cc1ccc(-c2nc(Nc3ccc(O)cc3)c3ccccc3n2)cc1	14.9%	/	9.1%	23.9µM*	16.0%	/
CC(C)(C)c1ccc(C(=O)Nc2cccc([N+](=O)[O-])c2)cc1	2.51µM*	11.2µM*	?	1.69µM*	2.24µM*	-1.5%
O=C(Nc1nccc(-c2cccs2)n1)c1cccs1	2.82µM*	?	?	19µM*	?	-10.8%
COc1ccc(N2CC(C(=O)N[C@@H](CC(C)C)C(=O)NC3CCCC3)CC2=O)cc1 (stereo not given in full)	0.1%	/	1.0%	0.7%	-4.5%	/
CC(C)C(NC(=S)Nc1ccccc1)C(=O)O (stereo not given)	1.3%	3.16µM*	-0.9%	3.7%	-1.3%	-3.8%
CCCOc1ccc(/C=C/C(=O)N2CCN(c3ccccn3)CC2)cc1	-2.7%	-9.0%	2.3%	?	2.1%	1.4%
CC(=O)OC1C=C[C@]2(C)C(CC(OC(C)=O)[C@@]3(C)C4=CC(=O)OC(c5ccoc5)[C@]4(C)CCC23)C1(C)C (stereo not given in full)	/	-6.0%	/	/	/	-0.5%
SMILES	NPC1 promoter act	SMN2 splice enh	ELG1 genotox	FLuc modulator	Rab9 prom act	KinaseGlo FLuc
COc1ccc(-c2cc(C(=O)N3CCN(C(c4ccccc4)c4ccccc4)CC3)no2)cc1OC	-8.3%	-4.3%	-5.8%	7.2%	2.9%	-6.7%
COCC(C)n1c(C)cc(C(=O)CSc2nnnn2C2CCCC2)c1C (stereo not given)	?	/	?	4.26µM*	?	/
Cc1[nH]c2ccccc2c1/C=N/NC(=O)c1cc(-c2cccs2)[nH]n1	-3.7%	9.3%	-5.0%	15.1µM*	-1.0%	2.4%
Cc1ccc(N2CCN(C(=O)C3CCN(S(=O)(=O)c4ccc5c(c4)oc(=O)n5C)CC3)CC2C)cc1 (stereo not given)	/	-9.0%	/	-5.1%	/	/
CCSc1nnc(NC(=O)c2ccccn2)s1	0.891µM*	3.98µM*	16.4µM*	8.49µM*	?	-29.0%
Nc1nc2ccc(N3CCOCC3)cc2s1	?	15.8µM*	8.2µM*	10.7µM*	2.82µM*	-0.6%
Cc1ccc(O)c(N/C=C/C(=O)c2ccc(F)cc2)c1	0.6%	/	20.6µM*	2.39µM*	-3.5%	/
CN1CCN(S(=O)(=O)c2ccc3c(c2)oc(=O)n3C)CC1	11.2%	/	-2.2%	-0.9%	2.6%	/
O=[N+]([O-])c1ccccc1-c1ccc(C(=S)N2CCCC2)o1	?	11.2µM*	-6.1%	21.3µM*	2.82µM*	-8.6%
COc1cccc2oc3ccc(C#Cc4ccccn4)cc3c(=O)c12	0.794µM*	/	?	1.07µM*	1.78µM*	/
CCCCNc1nc(C)nc2c1nc(-c1ccccc1)n2CCCN(C)C	/	-15.8%	/	/	/	-2.5%
O=C(Nc1nnc(C2CCCCC2)s1)c1ccc(Br)s1	0.501µM*	3.16µM*	?	?	1.78µM*	2.6%
Cc1nn(-c2ccccc2)c(Cl)c1/C=N/NC(=O)c1ccnn1C	1.41µM*	/	14.6µM*	2.69µM*	2.82µM*	/
Cc1cc(C)c(S(=O)(=O)Nc2cccc(/C=C/C(=O)O)c2)c(C)c1	-0.5%	12.4%	0.5%	2.0%	-4.4%	0.9%
Cc1ccc(C)c(-c2nc3ccc(N)cc3[nH]2)c1	-2.6%	15.6%	?	?	-1.3%	-8.7%
NNC(=O)c1cc(-c2cccs2)nc2ccccc12	-1.5%	/	-1.4%	-19.3%	-2.7%	/
CCCn1c(C)nc2c(N3CCC(N(C)C)C3)nc(C)nc21 (stereo not given)	/	13.0%	/	/	/	-3.4%
O=C(N/N=C/c1c(Cl)cccc1Cl)c1cccc(F)c1	12.2%	-3.5%	17.2%	-6.8%	24.2%	-0.7%
CN(C)c1cccc(C(=O)Nc2cccc(S(=O)(=O)NC3=NCCC3)c2)c1	2.82µM*	/	?	21.3µM*	2.24µM*	/
Cc1cc(Br)ccc1NC(=O)c1cn(C2CCCC2)c(=O)c2c1c1ccccc1n2C	/	2.0%	/	-0.7%	/	/

Compound activity (PubChem)
